# Rows were chosen to be rich in hits. Some 2.2% of all compounds tested hit in one or more screens of this group.
# IL2 activator – IL-2 activation; AID 652025; activation, % (series mostly up to about 46 µM); 360,000 compounds, 0.065% hits; IL-2 activation reporter assay, cell-based qHTS; stimulated with anti-CD3/CD4/CD28 beads; in transgenic mouse T cells; in the data active = activation above about 50%; inconclusive = mostly about 30% to 49%; note: 0% is about no effect
#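 EGFP and DsRed fluorescence is measured by plate cytometry in unstimulated transgenic mouse T cells exposed to compound for 60 minutes, then stimulated 18 hours at 37 degrees C with anti-CD3/anti-CD4 beads plus anti-CD28.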
# IDH1 R132H inh – blocks human mutant IDH1 R132H enzyme. IDH1-R132H enzyme, NADPH consumption, diaphorase/resazurin fluorescence. Potency, µM (series often up to 76.6 µM), for inactives: top-dose activity change, negative = inhibition, hits mostly inhibitors. O75874. AID 602179. 390,000 compounds, 0.093% hits; note: potency is the fitted concentration of half-maximal effect; % is set by controls: 0 for no effect and ±100 for the full control effect; nearly all actives have a fitted effect of over 65% in size
# Target sequence (O75874 whole entry R132H, stated change not applied): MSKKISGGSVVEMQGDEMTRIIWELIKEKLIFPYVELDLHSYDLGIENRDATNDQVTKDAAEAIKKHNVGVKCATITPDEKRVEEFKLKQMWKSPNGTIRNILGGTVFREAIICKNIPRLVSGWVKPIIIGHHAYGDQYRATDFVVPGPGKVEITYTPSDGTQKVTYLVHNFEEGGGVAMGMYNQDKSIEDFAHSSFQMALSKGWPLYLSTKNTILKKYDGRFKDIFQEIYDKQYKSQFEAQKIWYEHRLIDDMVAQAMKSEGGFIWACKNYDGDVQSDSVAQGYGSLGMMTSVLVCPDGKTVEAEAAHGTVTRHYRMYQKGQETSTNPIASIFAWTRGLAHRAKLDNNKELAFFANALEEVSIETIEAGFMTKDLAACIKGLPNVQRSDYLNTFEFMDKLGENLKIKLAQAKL
#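 IDH1-R132H (0.5 ug/mL) preincubated 30 min with compound, then NADPH (0.016 mM) and alpha-KG (2 mM) added; 80 min at RT, pH 7.5. Remaining NADPH coupled via diaphorase/resazurin to fluorescence (540/590 nm); concentration-response curves normalized to no-enzyme control.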
# rTrxR1 inhibitor – blocks rat thioredoxin reductase 1; 390,000 compounds, 1% hits; AID 588453; O89049; Potency, µM (top dose mostly 114 µM), for inactives: at the highest dose activity change, negative = inhibition, hits mostly inhibitors; recombinant rTrxR1, NADPH fluorescence consumption, selenite substrate; note: potency is the fitted concentration of half-maximal effect; % is set by controls: 0 for no effect and ±100 for the full control effect; nearly all actives have a fitted effect of over 65% in size
#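 Rat TrxR1 (90 nM in the dispensed reagent) was pre-reduced with 400 uM NADPH for 5 min at room temperature, then incubated with compound for 15 min. After 400 uM selenite was added, NADPH fluorescence (Ex 340/Em 450 nm) was followed for 8 min.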
# BRCA1 expr up – activators of BRCA1 expression. MCF7-BRCA1-FFLuc reporter, luminescence, 48 h; response scale: scaled: vehicle 0%, 10 µM genistein 100%. Potency, µM (top dose mostly 46.1 µM), for inactives: at the top dose activation, usual class: activators. 380,000 compounds, 1.1% hits; note: potency is the fitted concentration of half-maximal effect; nearly all actives have a fitted effect of over 80% in size
#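 MCF7 cells carrying a BRCA1-firefly luciferase reporter (2000 cells/well, phenol-red free MEM) were attached for 2 h at 37 °C, then given compounds for 48 h. Luminescence was read 15 min after luciferase reagent; activity normalized to genistein (10 microM) and DMSO.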
# TrxR1 substrate – is turned over as a substrate by rat TrxR1; purified TrxR1 substrate turnover, NADPH consumption readout; Potency, µM (titrated, usually from 114 µM), without a hit: at the top dose activity change, negative = substrate turnover; 390,000 compounds, 0.01% hits; AID 588456; note: potency is the fitted concentration of half-maximal effect; % is set by controls: 0 for no effect and ±100 for the full control effect; nearly all actives have a fitted effect of over 50% in size
#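 Rat TrxR1, dispensed at 90 nM, was prereduced with 400 uM NADPH (final) for 5 min at ~22 deg C, then incubated with compound 15 min before 400 uM selenite. A first-read NADPH fluorescence drop versus no-compound background flagged substrates.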
# Giardia kill – kills Giardia lamblia; activity change, % at 7.66 µM, hits read low; AID 540267; Giardia lamblia trophozoite viability; 340,000 compounds, 0.15% hits; in the data active = activity change below about -80%; inconclusive = between about -30% and that limit;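 note: parasites exposed to compound for two days anaerobically before the ATP read; % is set by controls: 0 for no effect and ±100 for the full control effect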
#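 Anaerobic 48 hrs incubation at 37 deg C of 100 trophozoites/well with test compounds; ATPLite 1-Step luminescence, 15-30 min RT, reports cellular ATP as viability.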
# * = called active by the depositor; i = inactive; ? = inconclusive; / = not tested or not shown; [ ] = remark or other dose. Unless noted, calls come from the whole dose curve; as a rule, active = well fitted curve in the direction sought with a large enough effect; inconclusive = small, poorly fitted or top-dose-only effect, or another doubt; inactive = no such curve, though single readings can be large; an effect the other way counts as inactive or inconclusive.
SMILES,IL2 activator,IDH1 R132H inh,rTrxR1 inhibitor,BRCA1 expr up,TrxR1 substrate,Giardia kill
Cc1ccc2c(cnn2C(=O)CCCC(=O)NCc2ccc(F)cc2)c1,0,-6%,16%[57.1 µM],81%,7%[57.1 µM],20
Cc1ccc(NC2=C(Cl)C(=O)c3ccccc3C2=O)cc1,0,-4%,3.5µM*,-64%,-6%,-4
Cc1cc(C(=O)COc2ncnc3sccc23)c(C)n1C1CC1,-2,15%,-21%,8.9µM*,-4%,8
Cc1nc(SCC(=O)Nc2nsc(-c3ccc(C(C)(C)C)cc3)n2)c2c3c(sc2n1)CCCC3,/,9%,15%,/,-1%,/
C/C(=N/NC(=O)c1cccs1)c1cccs1,7,2%,9%,3.5µM*,-6%,-10
COC(=O)c1c(C)nn(-c2ccc(F)cc2)c1-n1cccc1,/,/,15%,/,13%,/
Cc1ccc(CSc2nc3ccc(NC(=O)COc4ccccc4)cc3s2)cc1,/,-3%,28%,7%,4%,/
COc1c(Cl)cc(Cl)cc1CNCCSc1nnnn1C,/,0%,8%,7%,6%,/
Cc1ccc2oc(=O)c(/C=C(\O)c3ccccc3)nc2c1,-1,0%,13%[57.1 µM],7.1µM*,6%[57.1 µM],32
COc1ccc(N2CCN(C(=O)C3CCN(S(=O)(=O)c4cnc[nH]4)CC3)CC2)cc1,/,4%,-2%,/,-8%,/
CCOC(=O)c1ccc(N2Cc3ccccc3C2=NC(=O)c2cccs2)cc1,4,2%,16%,10µM*,5%,17
CN(C)c1ccc(/C=C/c2ccnc3ccc(F)cc23)cc1,/,/,1%[57.1 µM],/,-6%[57.1 µM],/
CCOc1ccccc1NC(=O)Cn1nnc2sc3c(c2c1=O)CCC(C(C)(C)C)C3 (stereo not given),/,/,14%,/,-4%,/
O=C(c1ccccc1)n1nnc2ccccc21,1,-1%,5µM*,1%,-2%,-3
O=C(Nc1ccc(Cl)cc1)N1CCC(c2ccccc2)C1 (stereo not given),-3,0%,5%,?,-2%,12
Nc1c(C(=O)O)cnc2c(-c3ccc(Cl)cc3)cnn12,0,-1%,17%[57.1 µM],-46%,10%[57.1 µM],-14
C=CCOc1ccc(/C(O)=C2/C(=O)C(=O)N(CCCN3CCOCC3)C2c2ccc(OC)cc2)cc1 (stereo not given),-2,1%,?,-19%,-13%,9
O=[N+]([O-])c1c(NCCCO)cc(Sc2ccc(Cl)cc2)c2nonc12,-5,-1%,2.8µM*,-93%,-5%,0
Cc1cccc(C)c1OC(=O)CSc1nnc(-c2cccs2)o1,/,-8%,13%,/,0%,/
Cc1c(C)c2ccc(OCC(=O)c3ccccc3)cc2oc1=O,-3,-2%,11%,6.3µM*,2%,11
COc1ccc(C)cc1NC(=O)c1cc2c(s1)-c1ccccc1SC2,/,/,9%,/,10%,/
CCOC(=O)c1ccc(NC(=O)CSc2cn(CC(=O)N3CCCC3)c3ccccc23)cc1,/,-8%,17%,/,2%,/
COc1ccc(C2C(C#N)=C(N)N(c3cccnc3)C3=C2C(=O)CC(C)(C)C3)cc1OC (stereo not given),0,7%,18µM*,50%,-5%,2
CCC1(CC)Nc2ccccc2C(=O)N1c1ccc(OC)cc1,1,-6%,40%,?,106%,-15
CCc1cccc(CC)c1NC(=S)NCCc1ccc(O)c(O)c1,0,-1%,6.3µM*,-30%,-9%,-4
O=C(CSc1ccc(-c2ccco2)nn1)Nc1ccccc1F,1,-9%,20µM*,-3%,8%,-15
O=C(O)c1cc2c(=O)c3ccccc3oc2nc1C(F)(F)F,0,-3%,-1%,8%,5%,15
COc1cccc(/C=C/c2nc(C#N)c(N3CCC(C(N)=O)CC3)o2)c1,/,2%,79µM*,-3%,i,/
CCc1ccc(-c2nc(CS(=O)CC(=O)NC3CCCCCC3)c(C)o2)cc1 (stereo not given),0,7%,20µM*,-20%,0%,2
